Results reported in PubChem BioAssay (EPA / NIEHS).
Activity calls are given as the source filed them. How the source made its calls: active means hit-call score of the fitted dose curve at least 0.9, where 1 is the maximum; inactive means score below 0.9.

What was measured:
Settings in all cases: mRNA level, 48 h; actives raise or lower the signal
[1] = read-out: Peroxisomal acyl-coenzyme A oxidase 1 (ACOX1) gene, ACOX1 (gene 51); experiment: LTEA_HepaRG_ACOX1: Life Technologies and Expression Analysis (LTEA) Assay for Peroxisomal acyl-coenzyme A oxidase 1 (ACOX1) gene using HepaRG (AID 2283467)
Outline: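 Differentiated human HepaRG cells were exposed in duplicate for 48 h in serum-free induction medium to eight half-log concentrations up to 100 uM in 0.5% DMSO. ACOX1 mRNA was then quantified by TaqMan qRT-PCR, normalized to ACTB, GAPDH and POLR2A.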

[2] = read-out: Alkaline Phosphatase, Placental (ALPP) gene, ALPP (gene 250); experiment: LTEA_HepaRG_ALPP: Life Technologies and Expression Analysis (LTEA) Assay for Alkaline Phosphatase, Placental (ALPP) gene using HepaRG (AID 2283468)
Outline: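 HepaRG cells plated 48 h, then exposed in duplicate for 48 h in serum-free induction medium to 8-point half-log series from 100 uM in 0.5% DMSO. ALPP mRNA by TaqMan qRT-PCR, normalized to ACTB/GAPDH/POLR2A; bidirectional fit versus DMSO.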

[3] = read-out: Bcl-2 (BAD) gene, BAD (gene 572); experiment: LTEA_HepaRG_BAD: Life Technologies and Expression Analysis (LTEA) Assay for Bcl-2 (BAD) gene using HepaRG (AID 2283469)
Outline: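 Differentiated human HepaRG cells in serum-free induction medium were exposed in duplicate for 48 h to eight concentrations (top 100 uM, half-log steps, 0.5% DMSO). BAD mRNA was quantified by qRT-PCR normalised to ACTB, GAPDH and POLR2A, with bidirectional fitting versus DMSO.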

[4] = read-out: Bcl-2 (BAX) gene, BAX (gene 581); experiment: LTEA_HepaRG_BAX: Life Technologies and Expression Analysis (LTEA) Assay for Bcl-2 (BAX) gene using HepaRG (AID 2283470)
Outline: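 Differentiated HepaRG cells exposed 48 h in serum-free induction medium, eight half-log concentrations from 100 uM, in duplicate, 0.5% DMSO vehicle. BAX mRNA by TaqMan qRT-PCR, normalised to ACTB, GAPDH and POLR2A.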

[5] = read-out: adenosine kinase (ADK) gene, ADK (gene 132); experiment: LTEA_HepaRG_ADK: Life Technologies and Expression Analysis (LTEA) Assay for adenosine kinase (ADK) gene using HepaRG (AID 2283471)
Outline: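 Following 48 h exposure of HepaRG cells in 0.5% DMSO (top concentration 100 uM, duplicate wells), ADK mRNA induction or suppression was measured by qRT-PCR, normalised to ACTB/GAPDH/POLR2A, and fitted bidirectionally relative to vehicle.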

[6] = read-out: Alpha-fetoprotein (AFP) gene, AFP (gene 174); experiment: LTEA_HepaRG_AFP: Life Technologies and Expression Analysis (LTEA) Assay for Alpha-fetoprotein (AFP) gene using HepaRG (AID 2283472)
Outline: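 Differentiated human HepaRG cells exposed 48 h in serum-free induction medium, 8-point half-log series from 100 uM in 0.5% DMSO, duplicate. AFP mRNA by qRT-PCR, normalized to ACTB, GAPDH, POLR2A; bidirectional fit vs DMSO.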

BCL2L11 (gene 10018) = experiment: LTEA_HepaRG_BCL2L11: Life Technologies and Expression Analysis (LTEA) Assay for Bcl-2 (BCL2L11) gene using HepaRG (AID 2283473)
Outline: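 Differentiated human HepaRG cells were exposed 48 h in serum-free induction medium to eight half-log concentrations up to 100 uM in 0.5% DMSO, in duplicate. BCL2L11 mRNA was quantified by TaqMan qRT-PCR, normalized to ACTB, GAPDH and POLR2A; induction or repression fitted versus DMSO.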

[7] = read-out: Apoptosis regulator Bcl-2 (Homo sapiens) (UniProt P10415); experiment: LTEA_HepaRG_BCL2: Life Technologies and Expression Analysis (LTEA) Assay for Bcl-2 gene using HepaRG (AID 2283475)
Outline: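 Differentiated human HepaRG cells in serum-free induction medium exposed 48 h, in duplicate, to 8-point half-log series from 100 uM in 0.5% DMSO. BCL2 mRNA by qRT-PCR (TaqMan/Fluidigm), normalized to ACTB, GAPDH, POLR2A; bidirectional fit against DMSO.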

[8] = read-out: Bcl-2 (BID) gene, BID (gene 637); experiment: LTEA_HepaRG_BID: Life Technologies and Expression Analysis (LTEA) Assay for Bcl-2 (BID) gene using HepaRG (AID 2283476)
Outline: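 Gene expression by qRT-PCR in HepaRG cells after 48 h exposure, duplicate wells, eight half-log concentrations topping at 100 uM in 0.5% DMSO. Normalized to ACTB, GAPDH, POLR2A; bidirectional fitting relative to DMSO.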

Caspase-3 (Homo sapiens) = Caspase-3 (Homo sapiens) (UniProt P42574); experiment: LTEA_HepaRG_CASP3: Life Technologies and Expression Analysis (LTEA) Assay for cysteine-aspartic acid protease (CASP3) using HepaRG (AID 2283477)
Chain of Caspase-3 (Homo sapiens) (P42574 whole entry, looked up): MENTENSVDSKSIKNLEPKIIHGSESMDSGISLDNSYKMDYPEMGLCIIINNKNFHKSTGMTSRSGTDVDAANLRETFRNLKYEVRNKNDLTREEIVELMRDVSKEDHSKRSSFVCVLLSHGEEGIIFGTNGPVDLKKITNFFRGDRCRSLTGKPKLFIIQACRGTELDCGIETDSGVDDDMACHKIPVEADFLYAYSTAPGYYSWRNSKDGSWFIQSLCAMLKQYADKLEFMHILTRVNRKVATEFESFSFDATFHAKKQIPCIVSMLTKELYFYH
Outline: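 Differentiated HepaRG cells, plated 48 h, were treated in duplicate in serum-free induction medium for 48 h with eight half-log concentrations up to 100 uM in 0.5% DMSO. CASP3 mRNA measured by qRT-PCR, normalized to ACTB, GAPDH, POLR2A.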

[9] = read-out: Cytochrome P450 (CYP24A1), CYP24A1 (gene 1591); experiment: LTEA_HepaRG_CYP24A1: Life Technologies and Expression Analysis (LTEA) Assay for Cytochrome P450 (CYP24A1) using HepaRG (AID 2283478)
Outline: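 HepaRG cells plated 48 h, then exposed in duplicate in serum-free induction medium for 48 h to 8-point half-log series from 100 uM in 0.5% DMSO. CYP24A1 mRNA by Fluidigm qRT-PCR, normalized to ACTB, GAPDH, POLR2A; bidirectional fit versus DMSO.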

[10] = read-out: Cytochrome P450 (CYP1A2), CYP1A2 (gene 1544); experiment: LTEA_HepaRG_CYP1A2: Life Technologies and Expression Analysis (LTEA) Assay for Cytochrome P450 (CYP1A2) using HepaRG (AID 2283479)
Outline: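 Differentiated human HepaRG cells in serum-free induction medium exposed 48 hours in duplicate to 8 half-log concentrations from 100 uM, 0.5% DMSO. CYP1A2 mRNA quantified by qRT-PCR, normalized to ACTB, GAPDH and POLR2A; bidirectional fitting versus DMSO.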

[11] = read-out: cysteine-aspartic acid protease (CASP8), CASP8 (gene 841); experiment: LTEA_HepaRG_CASP8: Life Technologies and Expression Analysis (LTEA) Assay for cysteine-aspartic acid protease (CASP8) using HepaRG (AID 2283480)
Outline: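 Differentiated human HepaRG cells, plated 48 h then switched to serum-free induction medium, were exposed in duplicate for 48 h to 8 half-log concentrations up to 100 uM in 0.5% DMSO. CASP8 mRNA was quantified by qRT-PCR, normalized to ACTB/GAPDH/POLR2A.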

[12] = read-out: Cytochrome P450 (CYP2B6), CYP2B6 (gene 1555); experiment: LTEA_HepaRG_CYP2B6: Life Technologies and Expression Analysis (LTEA) Assay for Cytochrome P450 (CYP2B6) using HepaRG (AID 2283481)
Outline: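 Differentiated human HepaRG cells in serum-free induction medium, dosed in duplicate for 48 h over 8 half-log concentrations topping at 100 uM (0.5% DMSO). CYP2B6 mRNA measured by TaqMan qRT-PCR, normalized to ACTB, GAPDH, POLR2A; bidirectional fit versus DMSO.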

CYP2C8 (gene 1558) = experiment: LTEA_HepaRG_CYP2C8: Life Technologies and Expression Analysis (LTEA) Assay for CYP2C8 using HepaRG (AID 2283483)
Outline: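 Differentiated human HepaRG cells were exposed for 48 h in serum-free induction medium to eight half-log concentrations up to 100 uM in 0.5% DMSO, in duplicate. CYP2C8 mRNA was measured by TaqMan qRT-PCR, normalized to ACTB, GAPDH and POLR2A, and fitted bidirectionally against DMSO.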

CYP2C9 (gene 1559) = experiment: LTEA_HepaRG_CYP2C9: Life Technologies and Expression Analysis (LTEA) Assay for CYP2C9 using HepaRG (AID 2283484)
Outline: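 Differentiated human HepaRG cells were exposed 48 h in serum-free induction medium to eight half-log concentrations up to 100 uM in 0.5% DMSO. CYP2C9 mRNA was measured by qRT-PCR, normalized to ACTB, GAPDH and POLR2A, and fitted bidirectionally against DMSO.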

CYP4A11 (gene 1579) = experiment: LTEA_HepaRG_CYP4A11: Life Technologies and Expression Analysis (LTEA) Assay for CYP4A11 using HepaRG (AID 2283486)
Outline: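 Differentiated HepaRG cells, 48 h after plating, exposed in duplicate for 48 h to 8 half-log concentrations up to 100 uM in 0.5% DMSO in serum-free induction medium. CYP4A11 mRNA measured by TaqMan qRT-PCR, normalized to ACTB, GAPDH and POLR2A.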

[13] = read-out: Cytochrome P450 2C19 (Homo sapiens) (UniProt P33261); experiment: LTEA_HepaRG_CYP2C19: Life Technologies and Expression Analysis (LTEA) Assay for CYP2C19 using HepaRG (AID 2283482)
Outline: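 Differentiated HepaRG cells in serum-free induction medium exposed 48 h in duplicate, 8 concentrations from 100 uM by half-log steps in 0.5% DMSO. CYP2C19 mRNA measured by TaqMan qRT-PCR, normalized to ACTB, GAPDH, POLR2A. Bidirectional fit versus DMSO.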

[14] = read-out: Apolipoprotein A-V (APOA5) gene, APOA5 (gene 116519); experiment: LTEA_HepaRG_APOA5: Life Technologies and Expression Analysis (LTEA) Assay for Apolipoprotein A-V (APOA5) gene using HepaRG (AID 2283474)
Outline: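 Differentiated HepaRG cells in serum-free induction medium, exposed 48 h in duplicate to eight half-log concentrations topping at 100 uM (0.5% DMSO). APOA5 mRNA by Fluidigm TaqMan qRT-PCR, normalized to ACTB, GAPDH and POLR2A; bidirectional fit versus DMSO.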

CYP2E1 (gene 1571) = experiment: LTEA_HepaRG_CYP2E1: Life Technologies and Expression Analysis (LTEA) Assay for CYP2E1 using HepaRG (AID 2283485)
Outline: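 HepaRG cells, plated 48 h, then exposed 48 h in serum-free induction medium to eight half-log concentrations from 100 uM in 0.5% DMSO, duplicate. CYP2E1 mRNA by qRT-PCR, normalized to ACTB/GAPDH/POLR2A; bidirectional fit versus DMSO.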

Measured: AC50

Chain of Apoptosis regulator Bcl-2 (Homo sapiens) (P10415 whole entry, looked up): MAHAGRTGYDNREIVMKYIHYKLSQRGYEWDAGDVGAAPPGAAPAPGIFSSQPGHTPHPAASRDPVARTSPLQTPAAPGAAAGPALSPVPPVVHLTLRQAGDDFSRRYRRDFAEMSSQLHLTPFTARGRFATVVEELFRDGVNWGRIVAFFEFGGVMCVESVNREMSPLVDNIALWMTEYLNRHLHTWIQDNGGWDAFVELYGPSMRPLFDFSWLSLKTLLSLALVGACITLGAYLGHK
Chain of Cytochrome P450 2C19 (Homo sapiens) (P33261 whole entry, looked up): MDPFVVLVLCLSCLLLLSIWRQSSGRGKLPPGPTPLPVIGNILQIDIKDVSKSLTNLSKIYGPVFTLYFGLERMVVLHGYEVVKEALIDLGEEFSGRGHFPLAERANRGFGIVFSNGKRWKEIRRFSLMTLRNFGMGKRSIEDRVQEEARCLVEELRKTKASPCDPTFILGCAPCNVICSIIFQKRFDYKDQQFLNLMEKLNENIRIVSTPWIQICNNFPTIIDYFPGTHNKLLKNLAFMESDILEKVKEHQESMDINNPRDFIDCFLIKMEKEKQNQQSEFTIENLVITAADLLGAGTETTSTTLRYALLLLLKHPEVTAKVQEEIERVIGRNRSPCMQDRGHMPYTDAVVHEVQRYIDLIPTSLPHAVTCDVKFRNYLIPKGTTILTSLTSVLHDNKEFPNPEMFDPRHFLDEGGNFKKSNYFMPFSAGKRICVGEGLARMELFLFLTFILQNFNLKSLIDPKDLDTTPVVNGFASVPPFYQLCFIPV

C=CC(N)=O
not listed: [13] | [14] | CYP2E1 (gene 1571)
inactive: all other assays above

c1cc2ccc3cccc4ccc(c1)c2c34
active: [10] 50 µM | [12] 6.95 µM | CYP2C8 (gene 1558) 4.67 µM
not listed: [13] | [14] | CYP2E1 (gene 1571)
inactive: all other assays above

Cc1ccccc1CO[C@@H]1C[C@@]2(C(C)C)CC[C@]1(C)O2
active: [10] 76.3 µM | [12] 15.9 µM | [13] 32.5 µM | CYP2C8 (gene 1558) 50 µM
not listed: [14] | CYP2E1 (gene 1571)
inactive: all other assays above

C[C@]12CCC(=O)C=C1CC[C@@H]1[C@@H]2CC[C@@]2(C)[C@H]1CC[C@]2(C)O
active: [2] 24.5 µM | [6] 63.6 µM | [14] 45.8 µM | [7] 10.9 µM | [8] 45.8 µM | [10] 45.8 µM | [12] 10.8 µM | CYP2E1 (gene 1571) 79.5 µM | CYP4A11 (gene 1579) 73.6 µM
not listed: [3] | [13]
inactive: all other assays above
